Experimental data from ChEMBL document CHEMBL3988442, “University of Dundee, Small-Polar-MMV Screening Library” (2021).
The whole screen tested about 48,000 compounds, of which about 13,000 (27%) showed an effect of 50% or more. The list shows a part of the results.

Each compound was assayed on Wolbachia pipientis (assay: Anti-Wolbachia Cell-Based Screen). Settings: 5 µM.
Format: functional
Design: scale not given: in the data most compounds retested in dose-response had high values

Structure (SMILES) | Percent Effect [%]
CCN(C)S(=O)(=O)NCC(O)c1cc2ccccc2s1 (stereo not drawn) | -28.91
Cc1ccc(N2CC[C@H](OCC3CC3)[C@@H]2Cc2cnn(C)c2)nn1 | 1.399
COc1cccc(N2CC3(CCN(c4cnccn4)C3)CC2=O)c1 (stereo not drawn) | -7.581
CC(C)c1noc(C2CCCN2S(=O)(=O)Cc2ccc(F)cc2)n1 (stereo not drawn) | -21.21
CCOc1ccc(C(=O)N(CCOC)Cc2c(C)nn(CC)c2C)o1 | -1.11
Cc1ccc(NC(=O)c2ccc(=O)n(CC(=O)NC3CCCC3)n2)cc1 | 106.4
CCC(=O)Nc1cccc(OCC(=O)N(C)Cc2nc(C)c[nH]2)c1 | -12.77
Cc1nc(CN2CCCC(Nc3ncnc4ccsc34)C2)no1 (stereo not drawn) | 36.74
O=C(NCc1cccnc1)[C@@H]1C[C@H]2[C@H](CCN2c2ncccn2)O1.O=C(O)C(F)(F)F.O=C(O)C(F)(F)F | -20.81
Cn1cc(C2CCCN2C(=O)c2ccc(Br)o2)cn1 (stereo not drawn) | -1.087
C=C(C)COc1cccc(C(=O)NC(C)c2nnn[nH]2)c1 (stereo not drawn) | 104.4
OC1(Cn2ccc3ccncc32)CCN(Cc2ccccn2)CC1 | -11.69
CC(C)c1noc(C(C)N2CCN(Cc3ccsc3)CC2)n1 (stereo not drawn) | 12.33
CC(C)c1nnc2n1CCN(C(=O)c1ccc3c(c1)COC3)C2 | 4.471
Cc1cnc(N2C[C@@H]3[C@@H](C2)OCC(=O)N3CCN(C)C)nc1.O=C(O)C(F)(F)F | -6.584
CCN(Cc1nc(COC)no1)Cc1cccnc1NC(=O)C(C)(C)C | -4.491
Cc1n[nH]c(C)c1NC(=O)CN1CCOC(Cn2cccn2)C1 (stereo not drawn) | 4.084
O=C(c1ccccc1OC1CCCC1)N1CCCC(n2cncn2)C1 (stereo not drawn) | 131.9
Cc1cc(C(F)(F)F)nc(CCNC(C)Cn2cncn2)n1 (stereo not drawn) | 108.9
CNC(=O)[C@@H]1C[C@@H](n2cc(-c3ccc(Cl)cc3)nn2)CN1 | 111.1
CC(Sc1nnc(C2CC2)n1CC(N)=O)c1ccc(Cl)cc1 (stereo not drawn) | 0.3539
CC(=O)N1[C@H](Cn2cncn2)C[C@@H]2CN(Cc3ccccn3)CC[C@@H]21.O=C(O)C(F)(F)F.O=C(O)C(F)(F)F | 10.04
CCCc1nnsc1C(=O)N1CCN(CC(O)c2ccco2)CC1.Cl (stereo not drawn) | -2.42

Structure (SMILES) | Percent Effect [%]
CCN(CCNCc1ccc(C#N)cc1)C1CC1 | -16.49
CC(Cc1cnccn1)NC(=O)COc1ccc(F)cc1F (stereo not drawn) | 0.5787
O=C(CCc1cc2n(n1)CCCN(C(=O)[C@H]1CCCO1)C2)NC1CC1 | 170.3
COc1nc2c(cc1C(=O)NCCc1nc3c(s1)CCC3)CCC2 | -9.23
Nc1nc2c(c(N3CCSCC3)n1)CCN(Cc1ccccn1)CC2 | 1.858
CC(=O)NCC1CCN(c2cc(C)nc(-c3ccncc3)n2)CC1 | 110
CCC(=O)N1CCCC(c2nc(-c3cccnn3)no2)C1 (stereo not drawn) | -10.18
O=C(CN1CCc2ccccc21)Nc1ccc(OC(F)F)cc1 | -23.08
O=C(CN1C(=O)CCNC1=O)N1CCC(c2ccc(F)cc2)C1 (stereo not drawn) | -18.18
COCc1ccccc1CNC(=O)CN1CCC2(CCOC2)C1 (stereo not drawn) | -0.6554
Cc1ccc2c(c1)C(NC(=O)N(C)C)CC21CCN(C)CC1.O=C(O)C(F)(F)F (stereo not drawn) | 102.1
Cn1cnc2c1CCN(CCS(=O)(=O)c1ccccc1)C2 | 2.795
Cc1ccc(C)n1-c1ccc(C(=O)NCCNc2ncccn2)cc1 | 4.736
CCCc1noc(CS(=O)(=O)c2cccc(OC)c2)n1 | 19.11
O=C(Cc1ccccc1)N1CCC2(CC(=O)N(c3cccc(F)c3)C2)C1 (stereo not drawn) | -7.146
CN1C(=O)[C@H]2CC[C@@H]1CN(C(=O)c1nnc3n1CCCCC3)C2 | 10.69
CC(NC(=O)N1CCc2ccccc2C1)c1nncn1C (stereo not drawn) | -2.02
Cc1ccc(OC2(C(=O)O)CCN(C(=O)c3ccoc3C)CC2)cn1 | -1.307
CN(C)CCNC(=O)c1sc2ccccc2c1C1CCC(CN)CC1.Cl (stereo not drawn) | 88.67
Cn1cc(CN2CCc3nc4sccc4c(=O)n3CC2)cn1 | 107.2
Cc1nc(C)n(CC2CCCN2CC(=O)NCc2ccco2)n1 (stereo not drawn) | -10.96
Cc1sc2nc(CCN)nc(N3CCN(S(C)(=O)=O)CC3)c2c1C | 5.151
Cc1ocnc1C(=O)N1CCCN(Cc2cscn2)CC1 | 126.9

Structure (SMILES) | Percent Effect [%]
CC1CN(C)c2ccccc2CN1C(=O)c1ccoc1 (stereo not drawn) | -34.7
CN1CCN(Cc2ccccc2Cl)CC12CCC(=O)N(CC1CC1)CC2 (stereo not drawn) | 19.23
O=C([C@H]1C[C@H]2OCC[C@H]2N(C(=O)c2cnccn2)C1)N1CCCCO1 | -3.887
CC1N(C)C(=O)COC12CCN(Cc1ccsc1)CC2.O=C(O)C(F)(F)F (stereo not drawn) | -20.67
CC(C)Oc1ccc(C(=O)N2CCCSCC2CN(C)C)cc1 (stereo not drawn) | 112.1
Cc1ncsc1C(=O)N1CCC(O)(CN2CCc3ccccc3C2)C1 (stereo not drawn) | 69.3
COc1ccc(OC)c(NC(=O)NCC(O)c2ccc(F)c(F)c2)c1 (stereo not drawn) | 19.22
Cl.NC(=O)C1CNCCN1C(=O)COc1ccccc1 (stereo not drawn) | 142
c1ccc(-c2noc(CN3CCc4cncnc4C3)n2)nc1 | 12.32
CC(C)Cc1noc(-c2ccc(NCc3noc(C(C)C)n3)nc2)n1 | 13.03
N#Cc1ccccc1C(=O)Nc1cccc(CN2CCC(CO)CC2)c1 | 103.3
CCS(=O)(=O)NCCNC(=O)N(Cc1ccc(C)o1)C(C)C | -16.03
COc1ccc(C[C@H]2CN(Cc3ccoc3)CC[C@@H]2OC)cc1.O=C(O)C(F)(F)F | 76.48
CC(C)Oc1cccc(C(=O)C2CCCN(S(=O)(=O)C(C)C)C2)c1 (stereo not drawn) | 1.86
O=C(C1CCC1)N1CCN(c2snc3ccccc23)CC1 | 4.764
COCCC(=O)N1CCC2(CN(Cc3cccc(F)c3)C2)C1 | -10.24
COCCCn1ccc(NC2CCSCC2)n1 | -2.987
O=C(c1ccccc1)N1C[C@@H]2CC[C@H](C1)N(Cc1cc(F)ccc1Cl)C2 | -19.41
NC(=O)CC1CCN(C(=O)NCC2(c3ccccc3F)CC2)CC1 | 3.443
CC(C)C(=O)N1Cc2ccccc2CC2(CCCN2C)C1 (stereo not drawn) | 90.17
CN(C)S(=O)(=O)N1C[C@H]2CCC[C@@]2(COCc2cccnc2)C1.O=C(O)C(F)(F)F | 15.15
CN(C)C1CN(C(=O)Nc2cccc(OC(F)F)c2)C1 | -11.25
